Screens deposited in PubChem BioAssay by ICCB-Longwood Screening Facility, Harvard Medical School.
Most compounds without a hit are left out; they make up all but 1.4% or so of the library.
Polio RdRp inh – inhibitors of poliovirus RNA polymerase binding and polymerization; P03300; actives 0.66% (n = 150,000); % elongation, % (compound at 16.7 µg/mL); poliovirus polymerase elongation, fluorescence polarization; stronger effect = lower value; AID 588519; in the data active means % elongation below about 90%
MenB inh – Mtb MenB enzyme inhibition; MenB enzyme assay, absorbance read-out; P9WNP5; inhibition, % (test concentration not listed); actives 0.43% (n = 100,000); in the data active means inhibition above about 21%, passing the limit was not always enough
Target sequence (P9WNP5 whole entry, looked up): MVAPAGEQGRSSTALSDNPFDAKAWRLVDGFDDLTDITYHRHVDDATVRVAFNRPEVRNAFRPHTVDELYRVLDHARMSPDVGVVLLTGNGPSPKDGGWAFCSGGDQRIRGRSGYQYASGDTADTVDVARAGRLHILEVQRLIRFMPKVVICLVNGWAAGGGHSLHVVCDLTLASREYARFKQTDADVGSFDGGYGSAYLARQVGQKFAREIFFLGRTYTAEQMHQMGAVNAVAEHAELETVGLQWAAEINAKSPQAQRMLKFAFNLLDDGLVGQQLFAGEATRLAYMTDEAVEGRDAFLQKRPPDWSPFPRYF
MbtI inh – MbtI salicylate synthase inhibition; P9WFX0; purified MbtI enzyme, fluorescence intensity read-out; inhibition, % (concentration not given with the values); actives 0.89% (n = 100,000); in the data active means inhibition mostly above about 56%, no sharp cut-off; inactive means mostly below about 77%
Of the large screens only hits and unclear results are named; the others gave an inactive call.

NCCn1ccc2ccccc21	none
COc1ccc(-n2c(-c3ccccc3F)nc3c(cnn3-c3ccc(C)cc3)c2=O)cc1	none (no result: MenB inh, MbtI inh)
Cc1ccc(S(=O)(=O)c2[nH]c(-c3ccccc3)nc2SCCC(=O)O)cc1	none (no result: MenB inh, MbtI inh)
CC(Oc1cccc(Cl)c1)C(=O)N(C)Cc1nc(-c2ccccc2)no1 (configuration not stated)	none
Cc1ccc(CNCCN2CCOCC2)o1	none (no result: MbtI inh)
COc1ccc2nc(SCC(=O)N3CCCCC3)c(C#N)cc2c1	none
N#CSC1CC(=O)N(c2ccc(F)cc2)C1=O (configuration not stated)	MbtI inh 99
CN(C(=O)CSc1nncn2c1cc1sccc12)c1ccccc1	MenB inh 33
COC(=O)c1cc2cccc(OC)c2oc1=O	none
COC(CNc1ncnc2sc(-c3ccccc3)cc12)OC	MbtI inh 79.8
COc1cc(NC(=O)COCc2cc(-c3ccc(F)cc3)on2)c(OC)cc1Cl	none
CCOc1cccc(S(=O)(=O)N=C2C=C(C(C)(C)C)C(=O)C(C(C)(C)C)=C2)c1	none
CCCn1cc(S(=O)(=O)c2ccc(OC)cc2)c(=O)c2cc(F)c(N3CCN(C)CC3)cc21	none
COC(=O)c1cc(S(=O)(=O)NCCCN2CCN(Cc3ccccc3)CC2)cn1C	none
O=C(CN(C(=O)c1ccccc1)N1C(=O)CCC1=O)c1ccccc1	none
S=C=NCCn1ccc2ccccc21	MbtI inh 93
O=C(Cc1nc2ccccc2s1)c1ccccc1	Polio RdRp inh 72 (no result: MenB inh)
CC1=NN(c2ccccc2)C(=O)C1C1C(=O)N(c2ccccc2)N=C1C (configuration not stated)	none
COc1ccc(-c2nonc2NC(=O)c2ccccc2)cc1	none
COc1ccc(Cl)cc1-n1nnc(-c2nc(-c3ccccc3)no2)c1C	none (no result: MenB inh, MbtI inh)
CN1C(=O)NC(=O)/C(=C/c2ccc(F)cc2)C1=O	none
Oc1ccc(NC(=S)Nc2ccc(O)cc2)cc1	none
COc1ccc(C2=C(C(C)=O)Sc3nnc(-c4ccccc4)n3N2C(C)=O)cc1	none (no result: MenB inh, MbtI inh)
CCCCN(CC)CCNC(=O)Cn1cc2c(n1)-c1c(oc(C(=O)N3CCCC3)c1C)CC2	none (no result: MenB inh, MbtI inh)
COc1cc2c(cc1OC)CN(CCC(=O)O)CC2	none
S=c1[nH]c(-c2ccccc2)c(-c2ccccc2)[nH]1	none
COC(=O)c1c(NC(=O)CSc2nc(-c3ccco3)cc(C(F)(F)F)n2)sc2c1CCCC2	MbtI inh 57
CCCOc1ccccc1NC(=O)/C=C/C(N)=O	MbtI inh 100 (no result: MenB inh)
CCOC(=O)c1c(NC(=O)CSc2nc(-c3ccc(OC)cc3)cc(C(F)(F)F)n2)sc(C)c1C	Polio RdRp inh 86 (no result: MenB inh, MbtI inh)
CCc1nnc(SCC(=O)N(CC)c2ccccc2)c2cc3oc(C)cc3n12	none (no result: MenB inh, MbtI inh)
C/C(=N/NC(=O)C(F)(F)F)c1cccs1	none
C[C@]12CCC3c4ccc(O)cc4CCC3C1CC[C@@H]2O (some centres not stated)	none
O=C(CSc1nnc(-c2cc3ccccc3[nH]2)n1-c1ccccc1)N1CCNC1=O	Polio RdRp inh 58
CCCNC(=O)N(C)c1ncnnc1NC	MenB inh 28.8
O=C1NC(=O)C(=C/C=C/c2ccccc2)C(=O)N1	MbtI inh 78
CC(=NCc1cccnc1)c1c(C)[nH]n(-c2nc3ccccc3s2)c1=O	MenB inh 34
CCc1cccc2c(-c3ccc(F)cc3)nc(SCC(=O)Nc3ccccc3)nc12	none (no result: MenB inh, MbtI inh)
C1CCN2C(C3N4CCCCN34)N2C1 (configuration not stated)	none (no result: MbtI inh)
CC(=O)Nc1scc2c1c(=O)oc1ccccc12	none
CN(C(=O)CSc1nncn2c1cc1occc12)c1ccccc1	none (no result: MenB inh, MbtI inh)
CN(C)CCNCc1ccc(-c2ccccc2)o1	MenB inh 61
COc1cc(NC(=O)C(F)(F)F)c(OC)cc1Br	MenB inh 32.8
Nc1nc(-c2cccs2)c(C(=O)C(F)(F)F)s1	MbtI inh 63
O=S(=O)(c1cccc(-c2nn3c(-c4ccncc4)nnc3s2)c1)N1CCCCC1	Polio RdRp inh 85
CCOC(=O)c1cnc2ccc(OCC)cc2c1NCCN(C)C	none
Clc1ccc(Nc2nnns2)cc1	MbtI inh 59
CCN(CC)C(=S)SSC(=S)N(CC)CC	MbtI inh 98
COc1ccccc1CN1CCN(C(CC(C)C)c2nnnn2Cc2ccc(F)cc2)CC1 (configuration not stated)	MenB inh 32.5
CC(C)c1ccc(Nc2nnns2)cc1	none
CC(C)c1ccc(NS(=O)(=O)c2ccc3nc(-c4ccccc4)[nH]c3c2)cc1	none (no result: MenB inh, MbtI inh)
CCO/C=C1\C(=O)N(Cc2ccccc2)C(=O)c2ccccc21	Polio RdRp inh 62 (no result: MenB inh)
CC1C/C(=N\O)c2ccccc21 (configuration not stated)	none
CNc1nc2c(c(=O)[nH]c(=O)n2C)n1Cc1cccc2ccccc12	none
Nc1ccc2nc(CO)[nH]c2c1	none
COc1ccc(C2C(=O)c3ccccc3C2=O)cc1	none
O=C(O)CCC(=O)Nc1ccc(O)c(C(=O)O)c1	Polio RdRp inh 87
O=C1CC2CCC(CN1)N2S(=O)(=O)c1ccc(C(=O)O)cc1 (configuration not stated)	none
COc1ccc(C=C2C(=O)N(C)C(=S)N(C)C2=O)c(C)c1	none
COc1cccc(OCC2COS(=O)O2)c1 (configuration not stated)	Polio RdRp inh 85
CN(C)S(=O)(=O)c1ccc(S(=O)(=O)N2CC=C(c3ccc(F)cc3)CC2)cc1	none
CC(=O)Nc1cc(-n2c(C)nc3ccccc3c2=O)ccc1Cl	none
CCC(Sc1nc2c(c(=O)[nH]1)CCCC2)C(=O)Nc1ccccc1OC (configuration not stated)	none (no result: Polio RdRp inh, MenB inh)
Cc1csc(Nc2ccc(Cl)cc2)n1	MbtI inh 63
Cc1ccccc1C=C1C(=O)N(C)C(=S)N(C)C1=O	MbtI inh 72
CCN(CC)CCCNC1=NCC(C)S1 (configuration not stated)	none (no result: MenB inh)
Cc1c(C(=O)N2CCCC2)oc2c1-c1nn(CC(=O)NCCCOC(C)C)cc1CC2	Polio RdRp inh 47 (no result: MenB inh, MbtI inh)
CC(C)(C)NC(=O)CCCN1C(=O)/C(=C\c2ccco2)SC1=S	none
CCn1c(=O)c2sccc2n2c(CCCC(=O)N3CCN(c4ccc(OC)cc4)CC3)nnc12	Polio RdRp inh 49 (no result: MenB inh, MbtI inh)
C=CCNC(=S)Nc1sc2c(c1C(=O)OCC)CCCCC2	none
COc1cc(/C=C2/SC(=S)N(NC(C)=O)C2=O)ccc1O	none (no result: MbtI inh)
C=CCN(CC=C)C(=O)c1cccc(OC)c1	none (no result: MbtI inh)
Clc1ncnc2sc3c(c12)CCCC3	none
Cc1cc(C)n(/N=C2/C(=O)Nc3ccc(Br)cc32)c(=O)c1C#N	none
COC(=O)c1c(NC(=O)c2cc(=O)c3cc(C)cc(C)c3o2)sc2c1CCC2	none (no result: MenB inh, MbtI inh)
